# Some compounds were tested as several samples or in several runs, with calls that do not always agree. The source made the active and inactive calls. Rule for the calls: active = hit-call score of the fitted dose curve at least 0.9, where 1 is the maximum; inactive = score below 0.9.
# Test: APR_HepG2_P-H2AX_24hr: Apredica 24-hour HepG2 Assay for H2AX Phosphorylation (AID 2282920)
# Conditions: high-content imaging, actives raise or lower the signal
# Experimental: APR_HepG2_24hr is a cell-based, multiplexed-readout assay that uses HepG2, a human liver cell line, with measurements taken at 24 hours after chemical dosing in a 384-well plate.APR_HepG2_P-H2AX_24hr is one of 10 assay component(s) measured or calculated from the APR_HepG2_24hr assay. It is designed to make measurements of dna content, a form of viability reporter, as detected with fluorescence intensity signals by HCS Fluorescent Imaging technology.Data from the assay component APR_HepG2_P-H2AX_24hr was analyzed into 1 assay endpoint. This assay endpoint, APR_HepG2_P-H2AX_24hr, was analyzed with bidirectional fitting relative to DMSO as the negative control and baseline of activity. Using a type of viability reporter, measures of protein for gain or loss-of-signal activity can be used to understand the signaling at the pathway-level as they relate to the gene . Furthermore, this assay endpoint can be referred to as a primary readout, because this assay has produced multiple assay endpoints where this one serves a signaling function. To generalize the intended target to other relatable targets, this assay endpoint is annotated to the dna binding intended target family, where the subfamily is cellular response to DNA damage stimulus.
# Cells were treated with dimethyl sulfoxide (DMSO) as a solvent control at a final concentration of 0.5% v/v or with compounds in DMSO with a resulting final DMSO concentration of 0.5% v/v. Compound treatment was done at concentrations of 0.39, 0.78, 1.56, 3.12, 6.24, 12.5, 25, 50, 100, and 200 uM in duplicate on each plate. Cells were treated with compounds for 1, 24, or 72 hr. Carbonyl […] m-chloro-phenylhydrazone (CCCP) and taxol were used as positive controls for mitochondrial function and cytoskeletal stability, respectively; DMSO served as the negative control for this experiment. Cells were fixed by the direct addition of 50 uL formaldehyde in Hank's Balanced Salt Solution (HBSS) to a final concentration of 3.7%. After incubation in the fixation medium for 30 min at room temperature (293-298 K), cells were rinsed twice with HBSS and treated with cell permeabilization buffer (16 uL of 0.5% Triton X-100) for 10 min at room temperature (293-298 K) before labeling. For mitochondrial membrane potential and mitochondrial measurements, pre-fixed cells were incubated with 50 uL of MitoTracker Red CMXRos (Invitrogen) at a concentration of 250 nM for 30 min before fixation. In the remaining cases, post-fixed cells were labeled by incubation with a multiplexed mixture of primary antibodies in HBSS for 60 min at room temperature (293-298 K) to detect immunoreactivity of c-Jun (1:500), phospho-histone H3 (1:100), phospho-histone H2A.x (1:200), p53 (1:400), alpha-tubulin (1:200) and Hoechst 33342 (2 ug/mL). Cells were labeled for multiplexed imaging on two separate plates: a) Hoechst 33342, MitoTracker Red, phospho-histone H3, and alpha-tubulin, and b) Hoechst 33342, phospho-histone H2A.x, and c-Jun. A final rinse with HBSS (50 uL) was performed before analysis. The primary and secondary antibodies for the proteins were phospho-histone H3 (rabbit anti-phospho-histone H3 and FITC-donkey anti-rabbit IgG), phospho-histone H2A.x (mouse anti-phospho-histone H2A.x and FITC-donkey anti-mouse IgG), c-Jun (rabbit anti-phospho-c-Jun and Cy3-donkey anti-rabbit IgG), p53 (sheep anti-p53 and Cy5-donkey anti-sheep IgG), alpha-tubulin (mouse anti-alpha-tubulin and Cy5-donkey anti-mouse IgG). These antibodies are available as the CellCiphr HepG2 assay kit (Millipore).Digital images of each well were captured using a Cellomics ArrayScan VTI (Thermo Scientific Cellomics) (0.8 NA objective, 0.63x optical coupler, and XF-93 filter set) at 20x magnification. The images were acquired using the autofocus feature of the ArrayScan instrument, which entails the following steps. First, the camera focuses on channel 1 (Hoechst 33342), where nuclei are identified. Second, a Z offset of 1 um is used for capturing mitochondria (MitoTracker Red). […]
Structure (SMILES),AC50,outcome
CC(C)(c1ccccc1)c1ccc(O)c(C(C)(C)c2ccccc2)c1,69.5 µM (active),
CCN1CCC2(CC1)COc1cc3c(cc12)N(C(=O)c1ccc(-c2ccc(-c4nnc(C)o4)cc2C)cc1)CC3,28.9 µM (active),
O=c1[nH]c(=O)[nH]c(=O)[nH]1,,inactive
CC12CC1(C)C(=O)N(c1cc(Cl)cc(Cl)c1)C2=O (stereo not given),,inactive
Oc1cccc2cccnc12,,inactive
COc1cc(-c2ccc(N)c(OC)c2)ccc1N,50.8 µM (active),inactive
CC(=O)[O][Hg][c]1ccccc1,1.74 µM (active),
C[C@]12CCC(=O)C[C@@H]1CC[C@@H]1[C@@H]2CC[C@]2(C)[C@@H](O)CC[C@@H]12,,inactive
O=C(O)C(Cl)(Cl)Cl,106 µM (active),inactive
ClC1(Cl)C2(Cl)C3(Cl)C4(Cl)C(Cl)(Cl)C5(Cl)C3(Cl)C1(Cl)C5(Cl)C24Cl (stereo not given),,inactive
CN(C)N=O,,inactive
NC(=O)O,9.46 µM (active),
CCCCCCCCc1ccc(O)cc1,,inactive
C[C@@H]1C[C@@H]([C@H](O)CC2CC(=O)NC(=O)C2)C(=O)[C@@H](C)C1,,inactive
CC(C)(OO)c1ccccc1,69.3 µM (active),
Cc1ccccc1N,,inactive
CCC(=O)C(CC(C)N(C)C)(c1ccccc1)c1ccccc1 (stereo not given),,inactive
CC(C)(C)CC(C)(C)c1ccc(O)cc1,,inactive
O=C(O)C(F)(F)C(F)(F)C(F)(F)C(F)(F)C(F)(F)C(F)(F)C(F)(F)C(F)(F)C(F)(F)C(F)(F)F,71.5 µM (active),
C=C(C)C(=O)[O][Sn]([CH2]CCC)([CH2]CCC)[CH2]CCC,0.159 µM (active),
O=C1C2(Cl)C3(Cl)C4(Cl)C(Cl)(Cl)C5(Cl)C3(Cl)C1(Cl)C5(Cl)C24Cl (stereo not given),46.6 µM (active),
CC(C)(C)c1cc(O)ccc1O,,inactive
O=C(O)C(F)(F)C(F)(F)C(F)(F)C(F)(F)C(F)(F)C(F)(F)F,,inactive
ClCC(Cl)CCl,,inactive
Cn1sc(Cl)cc1=O,110 µM (active),
O=C(Nc1ccc2[nH]ccc2c1)c1cc2cc(F)ccc2n1Cc1cccc(F)c1,38.8 µM (active),
CCC(C)(C)c1ccc(O)c(C(C)(C)CC)c1,39.3 µM (active),
C=CC(=O)OCCCCCC(C)C,,inactive

# Reference: PubChem BioAssay (EPA / NIEHS)
